# Data taken from the supplement of paper PMC6992640.
# What was measured:
# HCI01 = cells of a triple-negative basal-like breast cancer xenograft; test: cell viability of combination (% of vehicle); higher = less cytotoxic; conditions: 1 µM; 72 h; partner dose: 10 nM
# Description: (§1)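 PDX cells were treated for 72 h with each drug at 1 µM plus carfilzomib (10 nM; 100 nM for WHIM2). Luciferase viability is expressed as percent of vehicle.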
# UCD52 = cells of a triple-negative basal-like breast cancer xenograft; test: as above; conditions: 1 µM; 72 h; partner dose: 10 nM
# Description: as §1
Structure (SMILES),cell viability of combination (HCI01),cell viability of combination (UCD52)
C[C@H]1O[C@@H](O[C@H]2[C@@H](O)C[C@H](O[C@H]3[C@@H](O)C[C@H](O[C@H]4CC[C@@]5(C)[C@H](CC[C@@H]6[C@@H]5C[C@@H](O)[C@]5(C)[C@@H](C7=CC(=O)OC7)CC[C@]65O)C4)O[C@@H]3C)O[C@@H]2C)C[C@H](O)[C@@H]1O [Digoxin] + CC(C)C[C@H](NC(=O)[C@H](CCc1ccccc1)NC(=O)CN1CCOCC1)C(=O)N[C@@H](Cc1ccccc1)C(=O)N[C@@H](CC(C)C)C(=O)[C@@]1(C)CO1 [Carfilzomib],40.7,16.9
O=C(O)c1cc(O)c(O)c(O)c1 [Gallic acid] + CC(C)C[C@H](NC(=O)[C@H](CCc1ccccc1)NC(=O)CN1CCOCC1)C(=O)N[C@@H](Cc1ccccc1)C(=O)N[C@@H](CC(C)C)C(=O)[C@@]1(C)CO1 [Carfilzomib],74.5,60.9
COc1cc2nccc(Oc3ccc(NC(=O)Nc4cc(C)on4)c(Cl)c3)c2cc1OC [Tivozanib (AV-951)] + CC(C)C[C@H](NC(=O)[C@H](CCc1ccccc1)NC(=O)CN1CCOCC1)C(=O)N[C@@H](Cc1ccccc1)C(=O)N[C@@H](CC(C)C)C(=O)[C@@]1(C)CO1 [Carfilzomib],97.5,48.9
CC(NCCCc1cccc(C(F)(F)F)c1)c1cccc2ccccc12.Cl (stereo not drawn) [Cinacalcet HCl] + CC(C)C[C@H](NC(=O)[C@H](CCc1ccccc1)NC(=O)CN1CCOCC1)C(=O)N[C@@H](Cc1ccccc1)C(=O)N[C@@H](CC(C)C)C(=O)[C@@]1(C)CO1 [Carfilzomib],89.6,59.9
CSc1ccc2c(c1)N(CCC1CCCCN1C)c1ccccc1S2.Cl (stereo not drawn) [Thioridazine HCl] + CC(C)C[C@H](NC(=O)[C@H](CCc1ccccc1)NC(=O)CN1CCOCC1)C(=O)N[C@@H](Cc1ccccc1)C(=O)N[C@@H](CC(C)C)C(=O)[C@@]1(C)CO1 [Carfilzomib],77.7,64.4
CN(C)c1ccc(O)c2c1CC1CC3C(N(C)C)C(=O)C(C(N)=O)=C(O)C3(O)C(=O)C1=C2O.Cl (stereo not drawn) [Minocycline HCl] + CC(C)C[C@H](NC(=O)[C@H](CCc1ccccc1)NC(=O)CN1CCOCC1)C(=O)N[C@@H](Cc1ccccc1)C(=O)N[C@@H](CC(C)C)C(=O)[C@@]1(C)CO1 [Carfilzomib],83.9,65.9
CCc1c(Cl)c(O)c(Cl)c(O)c1C(=O)OC1C(C)OC(OCC2=CC=CCC(O)C(C)=CC(CC)C(OC3OC(C)(C)C(OC(=O)C(C)C)C(O)C3O)C(C)=CC(C)=CCC(C(C)O)OC2=O)C(OC)C1O (stereo not drawn) [Fidaxomicin] + CC(C)C[C@H](NC(=O)[C@H](CCc1ccccc1)NC(=O)CN1CCOCC1)C(=O)N[C@@H](Cc1ccccc1)C(=O)N[C@@H](CC(C)C)C(=O)[C@@]1(C)CO1 [Carfilzomib],92.5,62.7
CO[C@H]1C[C@@H]2CC[C@@H](C)[C@@](O)(O2)C(=O)C(=O)N2CCCC[C@H]2C(=O)O[C@H]([C@H](C)C[C@@H]2CC[C@@H](O)[C@H](OC)C2)CC(=O)[C@H](C)/C=C(\C)[C@@H](O)[C@@H](OC)C(=O)[C@H](C)C[C@H](C)/C=C/C=C/C=C/1C [Rapamycin (Sirolimus)] + CC(C)C[C@H](NC(=O)[C@H](CCc1ccccc1)NC(=O)CN1CCOCC1)C(=O)N[C@@H](Cc1ccccc1)C(=O)N[C@@H](CC(C)C)C(=O)[C@@]1(C)CO1 [Carfilzomib],68.3,49.1
COc1cc2c(Oc3ccc4[nH]c(C)cc4c3F)ncnc2cc1OCCCN1CCCC1 [Cediranib (AZD217)] + CC(C)C[C@H](NC(=O)[C@H](CCc1ccccc1)NC(=O)CN1CCOCC1)C(=O)N[C@@H](Cc1ccccc1)C(=O)N[C@@H](CC(C)C)C(=O)[C@@]1(C)CO1 [Carfilzomib],80.6,31.6
CCOC(=O)c1c(CSc2ccccc2)n(C)c2cc(Br)c(O)c(CN(C)C)c12.Cl [Arbidol HCl] + CC(C)C[C@H](NC(=O)[C@H](CCc1ccccc1)NC(=O)CN1CCOCC1)C(=O)N[C@@H](Cc1ccccc1)C(=O)N[C@@H](CC(C)C)C(=O)[C@@]1(C)CO1 [Carfilzomib],76.6,58.5
CC1=C(C(=O)OC(C)C)C(c2cccc([N+](=O)[O-])c2)C(C(=O)OC2CN(C(c3ccccc3)c3ccccc3)C2)=C(N)N1 (stereo not drawn) [Azelnidipine] + CC(C)C[C@H](NC(=O)[C@H](CCc1ccccc1)NC(=O)CN1CCOCC1)C(=O)N[C@@H](Cc1ccccc1)C(=O)N[C@@H](CC(C)C)C(=O)[C@@]1(C)CO1 [Carfilzomib],112,46.6
Clc1ccc(C(Cn2ccnc2)OCc2c(Cl)cccc2Cl)c(Cl)c1.O=[N+]([O-])O (stereo not drawn) [Isoconazole nitrate] + CC(C)C[C@H](NC(=O)[C@H](CCc1ccccc1)NC(=O)CN1CCOCC1)C(=O)N[C@@H](Cc1ccccc1)C(=O)N[C@@H](CC(C)C)C(=O)[C@@]1(C)CO1 [Carfilzomib],92.6,61.5
CCOc1cc2ncc(C#N)c(Nc3ccc(F)c(Cl)c3)c2cc1NC(=O)C=CCN(C)C [Pelitinib (EKB-569)] + CC(C)C[C@H](NC(=O)[C@H](CCc1ccccc1)NC(=O)CN1CCOCC1)C(=O)N[C@@H](Cc1ccccc1)C(=O)N[C@@H](CC(C)C)C(=O)[C@@]1(C)CO1 [Carfilzomib],140,40.8
CCOc1cc2ncc(C#N)c(Nc3ccc(OCc4ccccn4)c(Cl)c3)c2cc1NC(=O)C=CCN(C)C [Neratinib (HKI-272)] + CC(C)C[C@H](NC(=O)[C@H](CCc1ccccc1)NC(=O)CN1CCOCC1)C(=O)N[C@@H](Cc1ccccc1)C(=O)N[C@@H](CC(C)C)C(=O)[C@@]1(C)CO1 [Carfilzomib],87.8,48.7
COc1cccc2c1C(=O)c1c(O)c3c(c(O)c1C2=O)C[C@@](O)(C(C)=O)C[C@@H]3O[C@H]1C[C@H](N)[C@H](O)[C@H](C)O1.Cl [Daunorubicin HCl] + CC(C)C[C@H](NC(=O)[C@H](CCc1ccccc1)NC(=O)CN1CCOCC1)C(=O)N[C@@H](Cc1ccccc1)C(=O)N[C@@H](CC(C)C)C(=O)[C@@]1(C)CO1 [Carfilzomib],79.9,17.1
CC(O)C(=O)O.CC(O)C(=O)O.CN1CCN(c2ccc3c(c2)NC(=C2C(=O)N=c4cccc(F)c4=C2N)N3)CC1 [Dovitinib Dilactic acid] + CC(C)C[C@H](NC(=O)[C@H](CCc1ccccc1)NC(=O)CN1CCOCC1)C(=O)N[C@@H](Cc1ccccc1)C(=O)N[C@@H](CC(C)C)C(=O)[C@@]1(C)CO1 [Carfilzomib],71.2,88.8
CN1CCN(c2ccc(C(=O)/N=c3\[nH][nH]c4ccc(Cc5cc(F)cc(F)c5)cc34)c(NC3CCOCC3)c2)CC1 [Entrectinib] + CC(C)C[C@H](NC(=O)[C@H](CCc1ccccc1)NC(=O)CN1CCOCC1)C(=O)N[C@@H](Cc1ccccc1)C(=O)N[C@@H](CC(C)C)C(=O)[C@@]1(C)CO1 [Carfilzomib],90.7,45
O=C(C=Cn1cnc(-c2cc(C(F)(F)F)cc(C(F)(F)F)c2)n1)NNc1cnccn1 + CC(C)C[C@H](NC(=O)[C@H](CCc1ccccc1)NC(=O)CN1CCOCC1)C(=O)N[C@@H](Cc1ccccc1)C(=O)N[C@@H](CC(C)C)C(=O)[C@@]1(C)CO1 [Carfilzomib],57.3,40.1
CN1CCN(CCCN2c3ccccc3Sc3ccc(C(F)(F)F)cc32)CC1.Cl.Cl [Trifluoperazine 2HCl] + CC(C)C[C@H](NC(=O)[C@H](CCc1ccccc1)NC(=O)CN1CCOCC1)C(=O)N[C@@H](Cc1ccccc1)C(=O)N[C@@H](CC(C)C)C(=O)[C@@]1(C)CO1 [Carfilzomib],76.2,59.5
O=C(NN=Cc1ccc([N+](=O)[O-])o1)c1ccc(O)cc1 [Nifuroxazide] + CC(C)C[C@H](NC(=O)[C@H](CCc1ccccc1)NC(=O)CN1CCOCC1)C(=O)N[C@@H](Cc1ccccc1)C(=O)N[C@@H](CC(C)C)C(=O)[C@@]1(C)CO1 [Carfilzomib],72.2,57.6
CC(O)C(=O)O.CCOc1ccc2nc3cc(N)ccc3c(N)c2c1.O [Ethacridine lactate monohydrate] + CC(C)C[C@H](NC(=O)[C@H](CCc1ccccc1)NC(=O)CN1CCOCC1)C(=O)N[C@@H](Cc1ccccc1)C(=O)N[C@@H](CC(C)C)C(=O)[C@@]1(C)CO1 [Carfilzomib],74.3,66.7
Cl.Clc1ccccc1CN1CCc2sccc2C1 [Ticlopidine HCl] + CC(C)C[C@H](NC(=O)[C@H](CCc1ccccc1)NC(=O)CN1CCOCC1)C(=O)N[C@@H](Cc1ccccc1)C(=O)N[C@@H](CC(C)C)C(=O)[C@@]1(C)CO1 [Carfilzomib],78.4,58.7
CO[C@H]1/C=C/O[C@@]2(C)Oc3c(C)c(O)c4c(O)c(c(/C=N/N5CCN(C6CCCC6)CC5)c(O)c4c3C2=O)NC(=O)/C(C)=C\C=C\[C@H](C)[C@H](O)[C@@H](C)[C@@H](O)[C@@H](C)[C@H](OC(C)=O)[C@@H]1C [Rifapentine] + CC(C)C[C@H](NC(=O)[C@H](CCc1ccccc1)NC(=O)CN1CCOCC1)C(=O)N[C@@H](Cc1ccccc1)C(=O)N[C@@H](CC(C)C)C(=O)[C@@]1(C)CO1 [Carfilzomib],78.8,58.6
CCc1oc2ccccc2c1C(=O)c1cc(Br)c(O)c(Br)c1 [Benzbromarone] + CC(C)C[C@H](NC(=O)[C@H](CCc1ccccc1)NC(=O)CN1CCOCC1)C(=O)N[C@@H](Cc1ccccc1)C(=O)N[C@@H](CC(C)C)C(=O)[C@@]1(C)CO1 [Carfilzomib],84.6,63.1
